Results as given in PubChem BioAssay AID1224921 (Broad Institute, 2016).
Screen size: about 1,400 compounds; about 350 (25%) were called active. Inconclusive results (about 2%) are left out. How the calls were made is not given here. Only a sample is shown. Results with a measured potency or affinity are listed apart.

Assay: inhibitors of Clostridioides difficile proliferation – 4-point retest, confirmation (AID 1224921);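 further: plate controls were DMSO wells for no effect and levofloxacin 16 µg/mL wells for full effect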
Details: Clostridioides difficile clinical isolate growth, OD600, 24 h, active compounds read low; at 30 µM unless noted

Max activity, inactive:
CCS(=O)(=O)Nc1ccc2c(c1)C(=O)N(C)C[C@H](OC)[C@@H](C)CN(C(C)=O)[C@H](C)CO2 8.06%, CO[C@@H]1CN(C)C(=O)c2cc(NC(=O)c3ccc(-c4ccccc4)cc3)ccc2OC[C@H](C)NC[C@H]1C 10.1% [at 1.95 µM], CCc1cnc(N2[C@H](CO)[C@@H](c3ccc(C4=CCCCC4)cc3)[C@@H]2C#N)s1 36.5% [at 0.5 µM], C[C@H]1CN([C@@H](C)CO)S(=O)(=O)c2ccc(/C=C/c3ccccc3)cc2O[C@H]1CN(C)C(=O)NC1CCCCC1 52.4%, COCC(=O)Nc1ccc2c(c1)OC[C@@H](C)N(Cc1ccccc1OC)C[C@@H](C)[C@H](OC)CN(C)C2=O -8.61% [at 7.5 µM], CC(C)COC(=O)N(C)C[C@@H]1OCc2ccccc2-c2c(n(C)c3ccccc23)C(=O)N([C@@H](C)CO)C[C@@H]1C -18.1% [at 8 µM], CCC(=O)Nc1ccc2c(c1)C(=O)N(C)C[C@@H](OC)[C@@H](C)CN(Cc1cncnc1)[C@@H](C)CO2 -7.99% [at 0.5 µM], C[C@@H]1CN([C@@H](C)CO)C(=O)Cc2cc(NS(C)(=O)=O)ccc2O[C@@H]1CN(C)Cc1ccc(Oc2ccccc2)cc1 36.1% [at 35 µM], C[C@H](CO)N1C[C@H](C)[C@@H](CN(C)Cc2ccncc2)Oc2cc(-c3ccccc3)ccc2S1(=O)=O 23.5%, C[C@@H]1CCCCO[C@H](CN(C)CC2CCCCC2)[C@H](C)CN([C@@H](C)CO)C(=O)c2cc(NC(=O)Nc3ccc(F)cc3)ccc2O1 11.6%, C[C@@H]1CCCCO[C@H](CN(C)CC2CCCCC2)[C@H](C)CN([C@@H](C)CO)C(=O)c2cc(NC(=O)Nc3ccccc3)ccc2O1 9.95%, CO[C@H]1O[C@H](CO)[C@@H](OC(=O)Nc2ccccc2)[C@H](OC(=O)Nc2ccc3c(c2)OCO3)[C@H]1OC(=O)Nc1ccc2c(c1)OCO2 -7.27% [at 1.95 µM], Cc1ccccc1S(=O)(=O)NCC[C@H]1CC[C@H](NC(=O)Nc2cccc(Cl)c2)[C@@H](CO)O1 13.2%, CO[C@@H]1CN(C)C(=O)c2cc(NC(C)=O)ccc2OC[C@H](C)N(Cc2nccs2)C[C@@H]1C 24.6%, CC(C)NC(=O)N1[C@H](C#N)[C@@H](c2ccc(-c3ccc(F)cc3)cc2)[C@@H]1CO 21.4% [at 8 µM], N#C[C@H]1[C@@H](c2ccc(-c3ccc(F)cc3)cc2)[C@H](CO)N1C(=O)Cc1ccccc1 29.3% [at 8 µM], CC(C)C#Cc1ccc([C@@H]2[C@@H](CO)N(C(=O)c3cccc(F)c3)[C@H]2C#N)cc1 15.2%, N#C[C@@H]1[C@@H](c2ccc(C#Cc3ccc(F)cc3)cc2)[C@H](CO)N1C(=O)C1CCC1 35.7%, CO[C@H]1O[C@H](CO)[C@@H](OC(=O)c2ccc(Br)cc2)[C@H](OC(=O)c2cc3ccccc3[nH]2)[C@H]1OC(=O)c1cc2ccccc2[nH]1 39.8%, CC(C)CC#Cc1ccc2c(c1)O[C@H](CN(C)Cc1ccncc1)[C@H](C)CN([C@@H](C)CO)S2(=O)=O 25.7%, C[C@@H]1CN([C@@H](C)CO)S(=O)(=O)c2ccc(C#CC3(O)CCCC3)cc2O[C@@H]1CN(C)C(=O)Nc1cccc(F)c1 40.2%, CO[C@H]1CN(C)C(=O)c2cc(NS(=O)(=O)c3cn(C)cn3)ccc2OC[C@H](C)N(C)C[C@@H]1C -7.09% [at 0.5 µM], COc1cccc(NC(=O)N[C@@H]2C=C[C@H](CC(=O)NCc3ccncn3)O[C@H]2CO)c1 11.5%, CC(C)NC(=O)N(C)C[C@H]1Oc2cc(C#Cc3cccc(F)c3)ccc2S(=O)(=O)N([C@H](C)CO)C[C@H]1C 32.6%, C[C@H](CO)N1C[C@H](C)[C@@H](CN(C)Cc2ccc(Cl)c(Cl)c2)Oc2ccc(NS(=O)(=O)c3cccs3)cc2CC1=O 37.8% [at 8 µM], CO[C@@H]1CN(C)C(=O)c2ccc(NC(=O)NC(C)C)cc2OC[C@@H](C)N(C(=O)NC(C)C)C[C@H]1C -11.6% [at 2.1 µM], CCCC(=O)Nc1ccc2c(c1)OC[C@H](C)N(CCc1ccccc1)C[C@@H](C)[C@H](OC)CN(C)C2=O 25.9%, O=C(Nc1ccc(Cl)cc1)N[C@@H]1CC[C@@H](CCn2cc(C3(O)CCCC3)nn2)O[C@@H]1CO 29.6%, C[C@@H]1CN([C@@H](C)CO)C(=O)c2ccccc2-c2ccccc2CO[C@H]1CN(C)CC1CC1 9.59%, CO[C@@H]1CN(C)C(=O)c2ccc(NC(=O)Nc3cccc(F)c3)cc2OC[C@@H](C)N(C(=O)C2CC2)C[C@H]1C -12.2% [at 8 µM], C[C@@H]1CN([C@@H](C)CO)C(=O)c2cc(NC(=O)NC3CCCCC3)ccc2O[C@@H](C)CCCCO[C@@H]1CN(C)Cc1ccc(C(F)(F)F)cc1 24.6%, CC(C)CC#Cc1ccc2c(c1)O[C@H](CN(C)Cc1ccccn1)[C@@H](C)CN([C@@H](C)CO)S2(=O)=O 27.1%, CC(C)C#Cc1ccc2c(c1)O[C@H](CN(C)Cc1cccnc1)[C@@H](C)CN([C@H](C)CO)S2(=O)=O 44.6%, CCCC(=O)Nc1ccc2c(c1)C(=O)N(C)C[C@@H](OC)[C@@H](C)CN(C)[C@@H](C)CO2 -13% [at 8 µM], C[C@@H]1CN([C@H](C)CO)C(=O)c2cccc(NC(=O)Nc3ccc(F)cc3)c2O[C@H]1CN(C)S(=O)(=O)c1ccc(F)cc1 -11.6% [at 7.5 µM], C[C@H]1CN([C@@H](C)CO)C(=O)c2cccc(NC(=O)Nc3ccc(C(F)(F)F)cc3)c2O[C@@H]1CN(C)Cc1ccc2c(c1)OCO2 42%, Cc1ccc(S(=O)(=O)N(C)C[C@@H]2Oc3c(NC(=O)Nc4ccc(F)cc4)cccc3C(=O)N([C@H](C)CO)C[C@H]2C)cc1 -10.7% [at 1.95 µM], C[C@@H]1CN([C@@H](C)CO)C(=O)c2cccc(NC(=O)Nc3ccc(C(F)(F)F)cc3)c2O[C@H]1CN(C)Cc1ccc2c(c1)OCO2 34.4% [at 8 µM]
